# According to the supplement of paper PMC13380429:
# Tests used:
# [1] = system: Vero E6 infected with SARS-CoV-2; experiment: morphology score (similarity to uninfected cells); higher = more like uninfected cells; conditions: 24 h
# [2] = system: Vero E6 infected with SARS-CoV-2; experiment: SARS-CoV-2 infection rate relative to infected DMSO; higher = more infection, active = 60 or less; conditions: 24 h
# [3] = system: Vero E6 infected with SARS-CoV-2; experiment: inhibition of SARS-CoV-2 cytopathic effect; higher = more antiviral protection, active = above 15; conditions: 48 h
compound,measurement,setting,value
CN1CCN(c2ccc(C(=O)Nc3n[nH]c4ccc(Cc5cc(F)cc(F)c5)cc34)c(NC3CCOCC3)c2)CC1 [entrectinib] (0.833333 µM),morphology score,[1],0.134
same,SARS-CoV-2 infection rate,[2],96.5% (inactive)
Cc1cc(OI)c(C(C)C)cc1-c1cc(C(C)C)c(OI)cc1C [thymol-iodide] (10 µM),morphology score,[1],-0.117
same,SARS-CoV-2 infection rate,[2],104% (inactive)
Cn1cc(-c2ccc3c(c2)CCN3C(=O)Cc2cccc(C(F)(F)F)c2)c2c(N)ncnc21 (0.833333 µM),morphology score,[1],0.029
same,SARS-CoV-2 infection rate,[2],92% (inactive)
COc1ccc2[nH]c3c(-c4cccc5ccccc45)nccc3c2c1 (10 µM),morphology score,[1],-0.0282
same,SARS-CoV-2 infection rate,[2],111% (inactive)
N[C@H]1C(O)O[C@H](CO)[C@@H](O)[C@@H]1O (mixture of isomers) [glucosamine] (10 µM),morphology score,[1],-0.0432
same,SARS-CoV-2 infection rate,[2],105% (inactive)
CC(C)=CCC[C@](C)(O[C@@H]1O[C@H](CO)[C@@H](O)[C@H](O)[C@H]1O)[C@H]1CC[C@]2(C)[C@@H]1[C@H](O)C[C@@H]1[C@@]3(C)CC[C@H](O[C@@H]4O[C@H](CO)[C@@H](O)[C@H](O)[C@H]4O[C@@H]4O[C@H](CO)[C@@H](O)[C@H](O)[C@H]4O)C(C)(C)[C@@H]3CC[C@]12C [ginsenoside-RD] (10 µM),morphology score,[1],0.0521
same,SARS-CoV-2 infection rate,[2],102% (inactive)
CN1CCCC(n2nc(Cc3ccc(Cl)cc3)c3ccccc3c2=O)CC1 (configuration not stated) [azelastine] (10 µM),morphology score,[1],0.458
same,SARS-CoV-2 infection rate,[2],72% (inactive)
COc1cc(C(=S)N2CCOCC2)cc(OC)c1OC [sulmetozine] (10 µM),morphology score,[1],0.0452
same,SARS-CoV-2 infection rate,[2],106% (inactive)
NC(=O)C[S+]([O-])C(c1ccccc1)c1ccccc1 (configuration not stated) (10 µM),morphology score,[1],0.113
same,SARS-CoV-2 infection rate,[2],106% (inactive)
Cc1cc(N)c2ccccc2[n+]1CCCCCCCCCC[n+]1c(C)cc(N)c2ccccc21 [dequalinium] (10 µM),morphology score,[1],0.175
same,SARS-CoV-2 infection rate,[2],94% (inactive)
CC(C)CCNC(=O)[C@H](CC(C)C)NC(=O)[C@H]1O[C@@H]1C(=O)O [loxistatin-acid] (10 µM),morphology score,[1],0.296
same,SARS-CoV-2 infection rate,[2],88% (inactive)
CC1Oc2cc(cnc2N)-c2c(nn(C)c2C#N)CN(C)C(=O)c2ccc(F)cc21 (configuration not stated) (10 µM),morphology score,[1],0.32
same,SARS-CoV-2 infection rate,[2],99.5% (inactive)
N#Cc1ccc(COC[C@H]2O[C@@H](n3c(NCc4ccc(Cl)c(Cl)c4)nc4c(N)ncnc43)[C@H](O)[C@@H]2O)cc1 (10 µM),morphology score,[1],0.0983
same,SARS-CoV-2 infection rate,[2],106% (inactive)
COc1ccccc1N1CCN(CCN(C(=O)C2CCCCC2)c2ccccn2)CC1 (10 µM),morphology score,[1],0.0947
same,SARS-CoV-2 infection rate,[2],118% (inactive)
Cc1ccc2c(c1)[C@H]1CN(C)CC[C@H]1N2 [stobadine] (10 µM),morphology score,[1],0.0748
same,SARS-CoV-2 infection rate,[2],98% (inactive)
CCN(CC)CCNC(=O)c1cc(Br)c(N)cc1OC [bromopride] (10 µM),morphology score,[1],-0.115
same,SARS-CoV-2 infection rate,[2],116% (inactive)
C=CCNc1c(O)cc2c(O)c1C[C@@H](C)C[C@H](OC)[C@H](O)[C@@H](C)/C=C(\C)[C@H](OC(N)=O)[C@@H](OC)/C=C\C=C(/C)C(=O)N2 [retaspimycin] (10 µM),morphology score,[1],-0.0349
same,SARS-CoV-2 infection rate,[2],108% (inactive)
Nc1ncc2c(n1)CC(c1ccco1)CC2=O (configuration not stated) (10 µM),morphology score,[1],0.0161
same,SARS-CoV-2 infection rate,[2],99% (inactive)
C[C@H](N)Cn1ccc2cc(F)c(Cl)cc21 (10 µM),morphology score,[1],0.45
same,SARS-CoV-2 infection rate,[2],90.5% (inactive)
O=C1N[C@@H]2[C@@H](O)[C@@H](O)[C@H](O)[C@@H](CO)N2C1=O [kifunensine] (10 µM),morphology score,[1],0.19
same,SARS-CoV-2 infection rate,[2],94% (inactive)
CC(CCc1ccccc1)NC(C)C(O)c1ccc(O)cc1 (configuration not stated) [buphenine] (10 µM),morphology score,[1],-0.137
same,SARS-CoV-2 infection rate,[2],114% (inactive)
CN(C)C/C=C(/c1ccc(Br)cc1)c1cccnc1 [zimelidine] (10 µM),morphology score,[1],0.166
same,SARS-CoV-2 infection rate,[2],97% (inactive)
CS(=O)(=O)N1CCN(Cc2cc3nc(-c4cccc5[nH]ncc45)nc(N4CCOCC4)c3s2)CC1 (10 µM),morphology score,[1],-0.319
same,SARS-CoV-2 infection rate,[2],89% (inactive)
C=CC(C)(C)c1cc(/C=C/C(=O)c2ccc(O)cc2)c(OC)cc1O [licochalcone-A],inhibition of SARS-CoV-2 cytopathic effect,[3]; 1 nM,-0.14% (inactive)
same,inhibition of SARS-CoV-2 cytopathic effect,[3]; 8.33 nM,0.43% (inactive)
same,inhibition of SARS-CoV-2 cytopathic effect,[3]; 100 nM,-0.55% (inactive)
same,inhibition of SARS-CoV-2 cytopathic effect,[3]; 833.33 nM,-9.62% (inactive)
same,inhibition of SARS-CoV-2 cytopathic effect,[3]; 10000 nM,8.6% (inactive)
CO[C@@H]1[C@@H](O[C@@H]2O[C@H](C)[C@@H](O[C@H]3C[C@@](C)(O)[C@@H](OC(=O)CC(C)C)[C@H](C)O3)[C@H](N(C)C)[C@H]2O)[C@@H](CC=O)C[C@@H](C)[C@@H](O)/C=C/C=C/C[C@@H](C)OC(=O)C[C@H]1OC(C)=O [josamycin],inhibition of SARS-CoV-2 cytopathic effect,[3]; 1 nM,2.65% (inactive)
same,inhibition of SARS-CoV-2 cytopathic effect,[3]; 8.33 nM,0.07% (inactive)
same,inhibition of SARS-CoV-2 cytopathic effect,[3]; 100 nM,-2.91% (inactive)
same,inhibition of SARS-CoV-2 cytopathic effect,[3]; 833.33 nM,-1.73% (inactive)
same,inhibition of SARS-CoV-2 cytopathic effect,[3]; 10000 nM,-7.02% (inactive)
CC(=O)Nc1cc([As](=O)(O)O)ccc1O [acetarsol],inhibition of SARS-CoV-2 cytopathic effect,[3]; 1 nM,0.15% (inactive)
same,inhibition of SARS-CoV-2 cytopathic effect,[3]; 8.33 nM,0.13% (inactive)
same,inhibition of SARS-CoV-2 cytopathic effect,[3]; 100 nM,1.84% (inactive)
CC12CC3CC(C)(C1)CC(N)(C3)C2 [memantine],inhibition of SARS-CoV-2 cytopathic effect,[3]; 1 nM,0.45% (inactive)
same,inhibition of SARS-CoV-2 cytopathic effect,[3]; 8.33 nM,0.23% (inactive)
same,inhibition of SARS-CoV-2 cytopathic effect,[3]; 100 nM,1.56% (inactive)
same,inhibition of SARS-CoV-2 cytopathic effect,[3]; 833.33 nM,2% (inactive)
same,inhibition of SARS-CoV-2 cytopathic effect,[3]; 10000 nM,-1.57% (inactive)
C[CH2][Hg][S]c1ccccc1C(=O)[O-].[Na+] [thiomersal],inhibition of SARS-CoV-2 cytopathic effect,[3]; 1 nM,0.94% (inactive)
same,inhibition of SARS-CoV-2 cytopathic effect,[3]; 8.33 nM,0.96% (inactive)
same,inhibition of SARS-CoV-2 cytopathic effect,[3]; 100 nM,1.12% (inactive)
COc1ccc(OC)c(CN(C(C)=O)c2cc(F)ccc2Oc2ccccc2)c1,inhibition of SARS-CoV-2 cytopathic effect,[3]; 1 nM,1.17% (inactive)
same,inhibition of SARS-CoV-2 cytopathic effect,[3]; 8.33 nM,-0.16% (inactive)
same,inhibition of SARS-CoV-2 cytopathic effect,[3]; 100 nM,4.26% (inactive)
same,inhibition of SARS-CoV-2 cytopathic effect,[3]; 833.33 nM,3.55% (inactive)
same,inhibition of SARS-CoV-2 cytopathic effect,[3]; 10000 nM,2.47% (inactive)
